The supplement of paper PMC6555819

Legend:
Assay in all cases: PBM binding z-score (relative to random genomic background probes); higher = stronger binding; sequences stand for … in GC…GCGATTGACAGCGTAGAATGAAGG
[1] = test system: PPARg:RXRa DBDmut IVT, anti-RXR (DBD mutation: RXRa K156A/R161A, NR concentration 270 nM, RXRa partner concentration 90 nM)
How it was run: (§1)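 Antibodies against each partner of ligand-free nuclear receptor dimers (one per run) detected binding on custom Agilent 4×180K protein-binding microarrays after 1 h incubation. The double-stranded probes had 34-nt variable regions carrying direct-repeat seeds, single-nucleotide variants, half-site ablations and random human genomic background sequences. Binding z-scores, from regression-normalized fluorescence, use the random background probes as reference.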

[2] = test system: PPARg:RXRa IVT, anti-PPARg (NR concentration 270 nM, RXRa partner concentration 90 nM)
How it was run: as §1

[3] = test system: PPARg DBDmut:RXRa IVT, anti-PPARg (DBD mutation: PPARg1 K132A/R137A, NR concentration 270 nM, RXRa partner concentration 90 nM)
How it was run: as §1

[4] = test system: PPARg DBDmut IVT, anti-PPARg (DBD mutation: PPARg1 K132A/R137A, NR concentration 270 nM)
How it was run: as §1

[5] = test system: PPARg homodimer (NR concentration 180 nM)
How it was run: as §1

[6] = test system: PXR:RXRa (NR concentration 270 nM, RXRa partner concentration 90 nM)
How it was run: as §1

[7] = test system: PXR homodimer (NR concentration 270 nM)
How it was run: as §1

[8] = test system: RARa:RXR (NR concentration 270 nM, RXRa partner concentration 90 nM)
How it was run: as §1

[9] = test system: RARa homodimer (NR concentration 270 nM)
How it was run: as §1

[10] = test system: RARb:RXRa (NR concentration 270 nM, RXRa partner concentration 90 nM)
How it was run: as §1

[11] = test system: RARb homodimer (NR concentration 270 nM)
How it was run: as §1

[12] = test system: RARg:RXRa (NR concentration 270 nM, RXRa partner concentration 90 nM)
How it was run: as §1

[13] = test system: RARg homodimer (NR concentration 270 nM)
How it was run: as §1

[14] = test system: RXRa DBDmut IVT, anti-RXR (DBD mutation: RXRa K156A/R161A, NR concentration 90 nM)
How it was run: as §1

[15] = test system: RXRa homodimer (NR concentration 180 nM)
How it was run: as §1

[16] = test system: THRa:RXRa (NR concentration 90 nM, RXRa partner concentration 90 nM)
How it was run: as §1

[17] = test system: THRa homodimer (NR concentration 90 nM)
How it was run: as §1

[18] = test system: VDR:RXRa (NR concentration 270 nM, RXRa partner concentration 90 nM)
How it was run: as §1

[19] = test system: VDR homodimer (NR concentration 270 nM)
How it was run: as §1

Sequence | PBM binding z-score [1] | PBM binding z-score [2] | PBM binding z-score [3] | PBM binding z-score [4] | PBM binding z-score [5] | PBM binding z-score [6] | PBM binding z-score [7] | PBM binding z-score [8] | PBM binding z-score [9] | PBM binding z-score [10] | PBM binding z-score [11] | PBM binding z-score [12] | PBM binding z-score [13] | PBM binding z-score [14] | PBM binding z-score [15] | PBM binding z-score [16] | PBM binding z-score [17] | PBM binding z-score [18] | PBM binding z-score [19]
ATAGACAGGTGAGTGAAGGTAACTCAGCTGGACG | -0.0175 | 0.973 | 0.246 | 0.208 | 0.132 | 0.352 | 0.0205 | 0.959 | -0.0264 | 0.603 | 0.264 | 0.515 | 0.582 | -0.459 | 0.665 | 1.68 | -0.333 | 0.0461 | -0.359
TCTCGGAGGACACGAATGTCAGAGCTTTCCAGAG | 1.02 | -0.236 | -0.725 | -1.02 | -0.998 | -0.181 | -0.893 | -0.129 | -0.458 | 1.47 | 0.771 | 0.642 | 1.42 | 0.518 | 0.168 | 1.23 | 0.52 | -0.117 | -0.491
ACTTACGGGTCAACGAGGTTAAAGCACGCGTATA | 3.22 | 4.19 | 0.985 | 1.02 | 2.28 | 5.38 | 3.33 | 5.36 | 0.479 | 4.53 | 3.82 | 5.73 | 5.18 | 2.51 | 6.72 | 4.25 | 1.17 | 7.52 | 3.67
CGTCCAAGGTCATAGAAGGTCAGTGAAGACAGAT | 3.2 | 4.17 | 0.653 | 0.867 | 2.94 | 6.39 | 3.15 | 5.72 | 1.77 | 5.41 | 5.56 | 6.7 | 7.06 | 4.03 | 6.78 | 5.07 | 2.62 | 6.34 | 4
GTGACTGGGGCAAAGCAGGTTACCATAAGGTTGG | 4.87 | 5.02 | 1.15 | 0.645 | 0.994 | 0.926 | -0.0315 | 1.99 | -0.0502 | 1.14 | 1.55 | 1.43 | 1.19 | -0.205 | 0.875 | 3.35 | 0.631 | 0.488 | 0.275
CCTACTAGGCCATTCAGAGGTCATTGATCATATG | 5.98 | 5.01 | 1.66 | 0.481 | 2.94 | 4.79 | 3.44 | 4.84 | 1.44 | 3.45 | 4.46 | 4.99 | 3.55 | 2.14 | 4.11 | 3.42 | 2.03 | 4.33 | 3.93
CCTTACGGGTCAAGGTCATAGCACGGGTGGTACG | 1.92 | 4.64 | 0.493 | -0.425 | 2.88 | 5.05 | 1.3 | 5.28 | 0.441 | 5 | 4.87 | 6.23 | 6.45 | 2.02 | 7.01 | 4.18 | 3.42 | 5.14 | 3.71
ACAGACAGGTGATGAAGGGAACTCAGGCTATCAT | 0.344 | 0.145 | 0.471 | -0.0521 | 0.0738 | -0.382 | 0.482 | -0.121 | 0.0733 | 0.0899 | 0.0495 | 0.231 | 0.46 | -0.425 | 0.238 | 0.341 | -0.114 | -0.182 | -0.128
TCTTCTAGGTCAGTTGGTCAGCTAACGAGCTGCC | 6.39 | 6.42 | 3.22 | 3.33 | 2.21 | 1.3 | 0.447 | 1.58 | 1.05 | 3.79 | 3.05 | 3.26 | 4.08 | 1.65 | 1.62 | 2.19 | 1.58 | 1.3 | 0.514
CCTCCTGGGCCAAAAAGGTCATTGATGCCGATAA | -0.0525 | 1.53 | -0.96 | -0.947 | 2.51 | 4.62 | 2.5 | 4.44 | 0.621 | 3.9 | 4.4 | 4.5 | 3.91 | 0.197 | 4.5 | 3.12 | 0.604 | 4.94 | 2.38
CCTTACGGGTCAAGGTTTTAGCACGGGTGGTACG | 2.52 | 3.36 | 0.173 | -0.72 | 2.55 | 2.95 | -0.244 | 4.13 | 0.944 | 4.2 | 3.11 | 4.62 | 4.4 | 0.499 | 5.16 | 2.51 | 0.113 | 2.82 | 0.742
TCGAGAAGGTTAGGGGCATTCAGAATGGCGTCGA | 1.15 | 0.162 | -1.01 | -0.967 | 0.818 | 0.866 | -0.0334 | 0.991 | 0.387 | 2.02 | 1.46 | 1.08 | 0.841 | 0.703 | 1.45 | 1.12 | 0.127 | 1.12 | 0.971
CAAACTAGGTCACAGGAAGGTCAAAGTCCGCATG | 8.64 | 8.8 | 3.59 | 2.12 | 6.59 | 5.73 | 1.51 | 7.15 | 2.2 | 4.93 | 5.1 | 7.79 | 7 | 2.17 | 6.07 | 4.36 | 2.46 | 5.74 | 3.1
ATCTCTAGGTAAAGATACTTCAGTGAATGCAAAT | 1.8 | 1.32 | 1.1 | 1.13 | 0.534 | 0.635 | 0.252 | 0.522 | 0.591 | -0.033 | -0.416 | 0.491 | 0.669 | -0.0244 | 0.385 | 0.398 | 0.038 | 0.244 | 0.371
AGTCAAAGTTCATCTAGGTAACCTAAGATATGCT | 0.989 | 3.71 | 1.38 | 1.29 | 3.22 | 5.34 | 6.67 | 3.84 | 1.21 | 4.88 | 4.08 | 5.61 | 6.14 | 4.79 | 4.87 | 3.21 | 0.817 | 5.11 | 5.75
